The list is not random: actives were taken first. Their share in the collection is about 19%.
HepG2 viability = qHTS for Inhibitors of TGF-b: Cytotox Counterscreen | HepG2 CAGA-GFP viability, ATP luminescence, 18 h | Potency, µM (doses to about 46.1 µM), most hits filed as cytotoxic | 0.76% of 410,000 active
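HepG2 CAGA-GFP cells (1000/well, DMEM with 1% FBS) received compound, then TGF-beta at 500 pg/mL final, and were incubated 18 hours at 37 degrees C. Viability was read by CellTiter-Glo luminescence. Media-only wells were set as complete cell-killing and DMSO as no toxicity.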
ASM inhibitor = Inhibitors of Secretory Acid Sphingomyelinase (S-ASM): qHTS | 0.006% of 340,000 active | Sphingomyelin phosphodiesterase (Homo sapiens), P17405 | Potency, µM (top dose mostly 57.5 µM), most hits filed as inhibitors | AID 504937, 2011 | placental ASM, HMU-PC fluorogenic substrate, 60 min
Target sequence (P17405 47-631 limits assumed): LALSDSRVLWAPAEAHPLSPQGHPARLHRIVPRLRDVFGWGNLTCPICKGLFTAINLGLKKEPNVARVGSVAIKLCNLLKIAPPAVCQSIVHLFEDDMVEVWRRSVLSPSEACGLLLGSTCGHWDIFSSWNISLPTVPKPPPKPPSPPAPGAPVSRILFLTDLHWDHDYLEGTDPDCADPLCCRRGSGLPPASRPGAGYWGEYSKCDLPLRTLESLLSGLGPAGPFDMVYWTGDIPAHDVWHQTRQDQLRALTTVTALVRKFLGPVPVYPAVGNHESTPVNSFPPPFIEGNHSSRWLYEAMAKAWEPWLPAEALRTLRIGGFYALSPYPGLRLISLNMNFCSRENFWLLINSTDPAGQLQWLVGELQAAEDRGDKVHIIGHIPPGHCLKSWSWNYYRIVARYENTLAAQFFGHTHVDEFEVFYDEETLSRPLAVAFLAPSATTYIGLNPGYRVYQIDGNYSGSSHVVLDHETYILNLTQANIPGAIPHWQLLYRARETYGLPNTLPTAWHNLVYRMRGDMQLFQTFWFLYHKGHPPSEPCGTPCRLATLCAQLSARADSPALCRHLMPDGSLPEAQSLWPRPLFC
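Steps: dispense placental human ASM, pin compound, wait 10 min at room temperature, add HMU-PC0 substrate at 9 uM final, incubate 60 min at 37 °C, add stop solution raising pH to 10, read fluorescence.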
TGFb SMAD3 inh = qHTS for Inhibitors of TGF-b; AID 588855, 2011; 1.2% of 410,000 active; Potency, µM (highest dose often 46.1 µM), actives largely listed as inhibitors; HepG2 CAGA-GFP TGF-b/SMAD3 reporter, GFP fluorescence, 18 h; TGF-beta stimulated, 500 pg/mL final; also: nearly all actives have a fitted effect of over 65% in size
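Inhibition of TGF-beta-driven CAGA-GFP reporter expression in HEPG2 cells is measured by cellular GFP fluorescence after 18 h stimulation with 500 pg/mL recombinant TGF-beta in 1% FBS medium at 37 degrees C.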
TDP1 cell CPT = qHTS for Inhibitors of human tyrosyl-DNA phosphodiesterase 1 (TDP1): qHTS in cells in presence of CPT; chicken DT40 Tdp1-/-;hTDP1 cells + 20 nM CPT, ATP luminescence, 48 h; Potency, µM (series often up to 46.2 µM), usual class: inhibitors; 12% of 420,000 active; also: nearly all actives have a fitted effect of over 55% in size
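Cell growth measured by CellTiter-Glo luminescence after a minimum 48 h, 37 C compound exposure with 20 nM CPT in Tdp1-knockout DT40 cells stably expressing hTDP1, seeded 400/well; qHTS titration format.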
TDP1 cell noCPT = qHTS for Inhibitors of human tyrosyl-DNA phosphodiesterase 1 (TDP1): qHTS in cells in absence of CPT | DT40 Tdp1-/- hTDP1 cells, no CPT, ATP luminescence, 48 h | AID 686978, 2013 | 15% of 420,000 active | Potency, µM (top dose mostly 46.2 µM), actives largely listed as inhibitors; also: nearly all actives have a fitted effect of over 55% in size
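Growth of hTDP1-complemented DT40 Tdp1-knockout cells is measured by ATP luminescence after at least 48 hr compound exposure at 37 °C, with DMSO substituting for the 20 nM CPT used in the parallel screen.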
IL1B secr inh = qHTS for Inhibitors of Inflammasome Signaling: IL-1-beta AlphaLISA Primary Screen; THP-1 LPS/ATP IL-1B secretion, AlphaLISA, 16 h; hits give low values; activity change, % at 57.5 µM; 4.7% of 360,000 active; in the data active = activity change below about -50%; inconclusive = mostly about -30% to -49%
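Secreted IL-1B measured by AlphaLISA bead assay after 16 h compound exposure of THP-1 cells; compounds (final up to 57.5 uM) added 1 h before LPS (250 ng/mL) and ATP (1.25 mM) stimulation; lower signal means less secretion.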
Numbers stand for hits; n = inactive; u = inconclusive; x = no result shown; [ ] = another dose, or the depositor's remark. Unless noted, calls follow the shape of the dose curve; as a rule, active = well fitted curve in the direction sought with a large enough effect; inconclusive = small, poorly fitted or top-dose-only effect, or another doubt; inactive = no such curve, though single readings can be large; an effect the other way counts as inactive or inconclusive.

SMILES | HepG2 viability | ASM inhibitor | TGFb SMAD3 inh | TDP1 cell CPT | TDP1 cell noCPT | IL1B secr inh
C=C1CCN(c2ccc(C(=O)NCCC)cc2[N+](=O)[O-])CC1 | n | n | u | 16.4µM | 16.4µM | -55.4
COc1cccc(/C=N/NC(=O)CNC(=O)c2ccco2)c1O | n | n | n | 6.5µM | 8.2µM | n
O=C(/C=C/c1cccs1)c1ccc(Br)cc1 | n | n | u | u | u | u
COc1ccc(N(CC(=O)N/N=C/c2ccc(N(C)C)cc2)S(=O)(=O)c2ccccc2)cc1 | n | n | n | n | n | n
Cc1ccc(-c2noc(CCC(=O)N(C)c3ccccc3F)n2)cc1 | n | x | n | u | u | x
O=C(NCC(=O)N1CCN(Cc2ccccc2)CC1)c1cc(Cl)cc([N+](=O)[O-])c1 | n | n | n | 16.4µM | u | n
COc1ccc(CN2CCNC(=O)C2CC(=O)N(C)Cc2ccon2)c(OC)c1 (stereo unspecified) | n | n | n | n | n | n
O=C(COC(=O)C1=NNC(=O)CC1)NCCc1ccccc1 | n | n | n | n | n | n
Cc1ccc([N+](=O)[O-])cc1-c1ccc(/C=N/NC(=O)CN2CCOCC2)o1 | n | n | n | n | u | u
O=C(NC1CCCCC1)C(c1ccc2ncccc2c1)N(Cc1ccc2c(c1)OCO2)C(=O)c1ccc2c(c1)OCCO2 (stereo unspecified) | n | n | n | u | 26µM | n
CC1=C(C(=O)N2CCOCC2)CC(CC(=O)NC(c2ccccc2)c2ccccc2)C(=O)N1CCC1=CCCCC1 (stereo unspecified) | n | x | n | u | u | n
CCOC(=O)[C@]12CCC=C1N(Cc1ccc(Cl)cc1Cl)C(=O)[C@H](CC(=O)NCc1cccc3ccccc13)C2 | x | x | x | u | 23µM | n
CCCCc1nn2c(=O)cc(COC(=O)c3ccc4c(c3)OCO4)nc2s1 | n | x | u | n | n | x
CCOC(=O)N1CCC(NC(=O)c2ccc3c(c2)N(Cc2ccccc2)C(=O)c2ccccc2S3(=O)=O)CC1 | n | x | x | u | u | x
CN(CC(=O)Nc1cccc(F)c1)C(=O)c1cc(-c2cccs2)nn1-c1ccccc1 | n | n | n | u | 16.4µM | n
CSCC(=O)NC1CCCN(C2Cc3ccccc3C2)C1 (stereo unspecified) | 7.94µM | n | u | n | n | n
CC(C)(C)c1ccc(C(=O)NCCCN2CCN(CCCNC(=O)c3ccc(C(C)(C)C)cc3)CC2)cc1 | n | n | u | 9.2µM | 9.2µM | -81
CCCCn1c(N)c(N(CC)C(=O)c2cc(CC)c(C)s2)c(=O)[nH]c1=O | n | n | n | n | n | n
O=C1/C(=C\c2ccc(Cl)c(Cl)c2)CN(C(=O)CCN2CCOCC2)C/C1=C/c1ccc(Cl)c(Cl)c1 | 15.8µM | u | 2.82µM | 0.581µM | 0.82µM | -100.8
COc1ccccc1NC(=O)Nc1ccc(C(=O)N2CCCCC2)cc1 | n | n | n | u | 21µM | u
Cn1c(SCc2c(F)cccc2Cl)nnc1-c1cccs1 | n | n | n | n | u | n
Cc1cccc(C2CC(c3ccc(Cl)cc3)Nc3nc(N)nn32)c1 (stereo unspecified) | n | n | n | u | u | n
O=C(Cn1ncc2c([nH]c3ccccc32)c1=O)N1CCN(c2ccc(F)cc2)CC1 | n | n | n | n | n | n
COc1ccc(C(=O)c2cc(OC)c(OC)c(OC)c2)cc1OC | n | n | n | 4.6µM | 2.6µM | n
Cc1ccc(C(=O)NCCCNC(=O)COc2ccccc2Cl)cn1 | n | n | n | n | n | n
SMILES | HepG2 viability | ASM inhibitor | TGFb SMAD3 inh | TDP1 cell CPT | TDP1 cell noCPT | IL1B secr inh
OCCCCCNc1ncnc2ccccc12 | n | n | n | 8.2µM | 7.31µM | n
COc1cccc(-c2nn(-c3ccc(C)cc3)cc2C(=O)NCC2CCCO2)c1 (stereo unspecified) | n | n | n | u | u | n
COc1ccccc1NC(=O)c1ccc(Cl)c(S(=O)(=O)NCc2ccco2)c1 | n | n | n | u | n | n
Cc1ccc(S(=O)(=O)N(C)C)cc1NC(=O)COC(=O)/C(=C/c1ccc(F)cc1)c1cccs1 | n | n | u | 13µM | 26µM | n
Cc1cc(C)cc(NC(=O)CSc2oc(-c3ccco3)nc2S(=O)(=O)c2ccc(Cl)cc2)c1 | n | x | n | 23.1µM | u | x
CCCCCCSc1cc(-c2nc3ccc(Cl)cn3c2NC2CCCCC2)ccc1OC | n | n | u | u | 16µM | n
CCOc1ccc(S(=O)(=O)NCCc2c(C)[nH]c3c(Cl)cccc23)cc1C | 18µM | x | 16µM | 23µM | u | x
COc1ccc(C(C(=O)NCCC(C)C)N(CCCO)C(=O)c2snc(C(N)=O)c2N)cc1OC (stereo unspecified) | n | n | n | n | n | n
CC(C)(C)n1nnnc1C(c1cccnc1)N1CCN(C(=O)c2ccco2)CC1 (stereo unspecified) | n | n | u | n | n | n
Cc1cccc(N2CCN(CC(=O)N(C3CCCC3)C3CCS(=O)(=O)C3)CC2)c1C (stereo unspecified) | n | n | n | u | u | n
O=C(CSc1nc2c([nH]c3ccccc32)c(=O)n1-c1ccccc1)N1CCCCC1 | n | x | n | n | n | x
O=C(NCc1cccnc1)c1cc(C2CCCCN2C(=O)c2cccs2)on1 (stereo unspecified) | n | x | n | n | n | n
O=C(c1cc(-c2ccccc2)nc2ccccc12)N1CCOCC1 | n | n | n | n | n | n
Cc1ccc(-c2nn(-c3ccccc3)cc2/C=N/n2c(-c3cccs3)n[nH]c2=S)cc1 | n | n | u | n | n | x
CCOc1ccc(S(=O)(=O)NCc2ccncc2)cc1NC(=O)c1ccccc1F | n | n | n | n | 1.5µM | n
O=C(Nc1cccc(-c2nc3ccccc3o2)c1)c1ccc(N2C(=O)C3C4C=CC(C4)C3C2=O)cc1 (stereo unspecified) | n | n | n | 7.3µM | 8.2µM | n
COc1ccc(C(=O)N2CC3(CC(c4cccc(NC(=O)COc5ccc(Cl)cc5)c4)=NO3)C[C@@H]2C(N)=O)cc1 (stereo partly specified) | n | n | u | 21µM | u | -57
COc1ccccc1CC(=O)Nc1ccon1 | n | n | n | n | n | n
CCCC(=O)OCCNc1cc(SCCC(=O)OC)c2nonc2c1[N+](=O)[O-] | n | n | u | 16µM | u | -86
COc1ccc(Cc2c(C(C)(C)C)nc3ccc(Br)cn23)c(C)c1 | n | x | n | u | u | n
COc1ccc(CNC(=O)CCc2c(C)nn(-c3ccc(N4CCCC4)nn3)c2C)c(OC)c1 | n | x | n | n | n | x
CC(C)Oc1cccc(C(=O)C2CCCN(C(=O)c3ccsc3)C2)c1 (stereo unspecified) | n | n | n | n | n | n
CN1CCN(NC(=O)c2cccc(C(F)(F)F)c2)CC1 | n | n | n | n | n | n
